For nine compounds, Potency, outcome and PLD induction results are on record in PubChem BioAssay (Tox21).

The nature of assay [1]: A CellTox Green Cytotoxicity Assay to monitor cytotoxicity in HEK293 cells - 32 hour (AID 1224881). Note: nearly all actives have a fitted effect of over 40% in size. The method, boiled down:
(§1)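 HEK293 cells premixed with CellTox Green dye were seeded at 600 cells/well and left 5 h at 37 C/5% CO2 before pin transfer of 23 nL compound in DMSO. Fluorescence from dye bound to dead-cell DNA was read during 40 h treatment.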

Assay [2] is described as follows: A CellTox Green Cytotoxicity Assay to monitor cytotoxicity in HEK293 cells - 8 hour (AID 1224884). Note: nearly all actives have a fitted effect of over 35% in size. The method, boiled down: as §1
Assay [3] in a line: qHTS RealTime-Glo MT Cell Viability Assay in HepG2 cells - 16 hour (AID 1224885). Note: nearly all actives have a fitted effect of over 50% in size. The method, boiled down:
(§2)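 HepG2 cells were seeded at 600 cells/well together with NanoLuc luciferase and a cell-permeant prosubstrate, preincubated 5 h at 37 C/5% CO2, then pin-dosed with compounds in DMSO. Nonlytic luminescence from viable cells was read at each time point.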
In general terms: In qHTS, concentration-response curves come from the screen itself.

Assay [4] can be described thus: qHTS RealTime-Glo MT Cell Viability Assay in HEK293 cells - 24 hour (AID 1224886). Note: top concentration of the series differs between compounds; nearly all actives have a fitted effect of over 50% in size. A digest of the protocol:
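HEK293 cells were seeded at 600 cells/well together with NanoLuc luciferase and cell-permeant prosubstrate, preincubated 5 h at 37 C/5% CO2, then given compound in DMSO by pintool. Luminescence from viable-cell prosubstrate reduction was read repeatedly over 40 h.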

Assay [5] in a line: qHTS RealTime-Glo MT Cell Viability Assay in HEK293 cells - 8 hour (AID 1224887). Note: nearly all actives have a fitted effect of over 50% in size. Note: potency is the fitted concentration of half-maximal effect. A digest of the protocol: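 HEK293 cells mixed with RealTime-Glo reagents (NanoLuc plus cell-permeant prosubstrate) at 600 cells/well, preincubated 5 h at 37 C/5% CO2, then given 23 nL compound in DMSO. Nonlytic luminescence from viable cells was read at 0, 8, 16, 24, 32 and 40 h.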
The nature of assay [6]: A CellTox Green Cytotoxicity Assay to monitor cytotoxicity in HEK293 cells - 16 hour (AID 1224888). Note: nearly all actives have a fitted effect of over 35% in size. The method, boiled down: as §1
Assay [7] can be described thus: qHTS RealTime-Glo MT Cell Viability Assay in HepG2 cells - 0 hour (AID 1224889). Note: nearly all actives have a fitted effect of over 50% in size. A digest of the protocol: as §2
Assay [8] in a line: A CellTox Green Cytotoxicity Assay to monitor cytotoxicity in HepG2 cells - 8 hour (AID 1224890). Note: nearly all actives have a fitted effect of over 45% in size. The method, boiled down: (§3)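 HepG2 cells were seeded together with the CellTox Green dye at 600 cells/well, left 5 h at 37 C/5% CO2, then given compounds in DMSO. Fluorescence from dye bound to dead-cell DNA was read repeatedly over 40 h of treatment at 37 C.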
Assay [9] is described as follows: qHTS assay to identify small molecule antagonists of the estrogen receptor alpha (ER-alpha) signaling pathway using the BG1 cell line in the presence of 0.1 nM 17-beta-estradiol - cell viability counter screen (AID 1259241). Note: nearly all actives have a fitted effect of over 40% in size. The method, boiled down: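 In this screen, hormone-deprived VM7Luc4E2 cells were seeded at 4,000 per well, dosed with compound and 0.1 nM estradiol final, and incubated 22 hr at 37C and 5% CO2; fluorogenic live-cell protease signal reported viability.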

A short description of assay [10]: qHTS assay to identify small molecule antagonists of the androgen receptor (AR) signaling pathway using the MDA cell line in the presence of 0.5 nM R1881 - cell viability counter screen (AID 1259242). Note: nearly all actives have a fitted effect of over 45% in size. A digest of the protocol: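 MDA-kb2 cells (human breast carcinoma, stably carrying MMTV-luciferase reporter) were exposed to compounds with 0.5 nM R1881 (final) for 16 hr at 37C, 0% CO2; viability then read as live-cell protease fluorescence (CellTiter-Fluor, 30 min) in the same wells.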

The nature of assay [11]: qHTS assay to identify small molecule HDAC inhibitors (AID 1259364). Note: top concentration of the series differs between compounds; nearly all actives have a fitted effect of over 45% in size. The method, boiled down: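 Wild-type HCT-116 cells were plated overnight, exposed to compounds for 2 h at 37 °C, then given HDAC-Glo class I/II luminogenic reagent for 30 min at room temperature before luminescence was read.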
The nature of assay [12]: qHTS assay to identify small molecule HDAC inhibitors - cell viability counter screen (AID 1259365). A digest of the protocol: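 Measured quantity is CellTiter-Glo luminescence from wild-type HCT-116 cells after compound incubation of 2hr at 37C, 5% CO2; reagent developed 30min at room temperature.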
Assay [13] is described as follows: qHTS assay to identify small molecule agonists of the sonic hedgehog signaling (Shh) pathway - cell viability counter screen (AID 1259366). Note: nearly all actives have a fitted effect of over 50% in size. Note: potency is the fitted concentration of half-maximal effect. The method, boiled down:
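In quantitative high-throughput format, 3T3 Gli1-Luc cells were exposed to compounds for 24hr and multiplexed for viability using CellTiter-Fluor, incubated 1hr at 37C before the fluorescence read.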

Assay [14] is described as follows: qHTS assay to identify small molecule antagonists of the sonic hedgehog signaling (Shh) pathway - cell viability counter screen (AID 1259367). Note: nearly all actives have a fitted effect of over 55% in size. A digest of the protocol: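 Seed 3T3 Gli1-Luc cells at 2,000 per well; incubate 4 hr; add compound in DMSO, then conditioned medium; incubate at 37C with 5% CO2; add CellTiter-Fluor after 23 hr; read fluorescence 1 hr later.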

Assay [15] in a line: qHTS assay to identify small molecule agonists of the sonic hedgehog signaling (Shh) pathway (AID 1259368; calls by dose curve; note: series mostly up to about 92 µM; nearly all actives have a fitted effect of over 15% in size). The method, boiled down: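 NIH/3T3-derived 3T3Gli1-Luc cells carrying a stably integrated Gli1 response element–firefly luciferase reporter were plated, left 4 hr at 37 C, then given compounds in DMSO for 24 hr. Luminescence was read 30 min after adding luciferase reagent.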

The nature of assay [16]: A CellTox Green Cytotoxicity Assay to monitor cytotoxicity in HepG2 cells - 32 hour (AID 1224883). Note: nearly all actives have a fitted effect of over 50% in size. The method, boiled down:
as §3

In assay [17] the target is Estrogen receptor (Homo sapiens) (UniProt P03372). In words: qHTS assay to identify small molecule antagonists of the estrogen receptor alpha (ER-alpha) signaling pathway using the BG1 cell line in the presence of 0.1 nM 17-beta-estradiol (AID 1259244). Note: nearly all actives have a fitted effect of over 50% in size. Note: potency is the fitted concentration of half-maximal effect. The method, boiled down: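 VM7Luc4E2 cells (endogenous full-length ER-alpha, stable 4xERE-luciferase) were grown 5 days in phenol red-free medium with charcoal-stripped FBS, then exposed 22 h at 37C to compounds plus 0.1 nM (final) 17beta-estradiol; ONE-Glo luminescence read-out.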
Estrogen receptor (Homo sapiens), sequence (P03372 whole entry, looked up): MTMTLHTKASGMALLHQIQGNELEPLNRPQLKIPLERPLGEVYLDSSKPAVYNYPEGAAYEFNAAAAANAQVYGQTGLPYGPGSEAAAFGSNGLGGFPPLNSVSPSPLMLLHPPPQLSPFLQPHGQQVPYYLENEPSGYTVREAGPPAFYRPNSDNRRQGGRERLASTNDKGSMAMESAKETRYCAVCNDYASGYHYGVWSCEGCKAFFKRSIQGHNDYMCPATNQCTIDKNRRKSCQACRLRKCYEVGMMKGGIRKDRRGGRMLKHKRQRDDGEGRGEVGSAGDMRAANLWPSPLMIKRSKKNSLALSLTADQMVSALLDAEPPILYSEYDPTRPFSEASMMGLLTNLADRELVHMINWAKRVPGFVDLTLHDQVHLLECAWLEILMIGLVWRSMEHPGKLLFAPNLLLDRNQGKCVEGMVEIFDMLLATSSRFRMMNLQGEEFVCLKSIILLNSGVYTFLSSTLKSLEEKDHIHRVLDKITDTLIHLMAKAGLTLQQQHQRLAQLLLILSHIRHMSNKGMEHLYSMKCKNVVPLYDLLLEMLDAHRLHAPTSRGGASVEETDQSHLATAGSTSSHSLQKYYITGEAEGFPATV

Assay [18] can be described thus: qHTS assay to identify small molecule phospholipidosis (PLD) inducers (AID 1259344; active = well fitted curve in the direction sought with a large enough effect; an effect the other way counts as inactive or inconclusive). The method, boiled down:
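Quantitative HTS in HepG2: compound plus LipidTOX Red dye for 24 h, paraformaldehyde fixation with Hoechst 33342, widefield high-content imaging; amiodarone as positive and DMSO as negative control.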

For assay [19], the target named is Androgen receptor (Homo sapiens) (UniProt P10275). In words: qHTS assay to identify small molecule antagonists of the androgen receptor (AR) signaling pathway using the MDA cell line in the presence of 0.5 nM R1881 (AID 1259243). Note: nearly all actives have a fitted effect of over 50% in size. The method, boiled down: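 MDA-kb2 human breast carcinoma cells carrying an MMTV-luciferase reporter (AR- and GR-responsive) were plated, rested 5 hr at 37C, dosed with compounds, then stimulated with 0.5 nM R1881 (final) for 16 hr; luminescence was read after ONE-Glo.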
Androgen receptor (Homo sapiens), sequence (P10275 whole entry, looked up): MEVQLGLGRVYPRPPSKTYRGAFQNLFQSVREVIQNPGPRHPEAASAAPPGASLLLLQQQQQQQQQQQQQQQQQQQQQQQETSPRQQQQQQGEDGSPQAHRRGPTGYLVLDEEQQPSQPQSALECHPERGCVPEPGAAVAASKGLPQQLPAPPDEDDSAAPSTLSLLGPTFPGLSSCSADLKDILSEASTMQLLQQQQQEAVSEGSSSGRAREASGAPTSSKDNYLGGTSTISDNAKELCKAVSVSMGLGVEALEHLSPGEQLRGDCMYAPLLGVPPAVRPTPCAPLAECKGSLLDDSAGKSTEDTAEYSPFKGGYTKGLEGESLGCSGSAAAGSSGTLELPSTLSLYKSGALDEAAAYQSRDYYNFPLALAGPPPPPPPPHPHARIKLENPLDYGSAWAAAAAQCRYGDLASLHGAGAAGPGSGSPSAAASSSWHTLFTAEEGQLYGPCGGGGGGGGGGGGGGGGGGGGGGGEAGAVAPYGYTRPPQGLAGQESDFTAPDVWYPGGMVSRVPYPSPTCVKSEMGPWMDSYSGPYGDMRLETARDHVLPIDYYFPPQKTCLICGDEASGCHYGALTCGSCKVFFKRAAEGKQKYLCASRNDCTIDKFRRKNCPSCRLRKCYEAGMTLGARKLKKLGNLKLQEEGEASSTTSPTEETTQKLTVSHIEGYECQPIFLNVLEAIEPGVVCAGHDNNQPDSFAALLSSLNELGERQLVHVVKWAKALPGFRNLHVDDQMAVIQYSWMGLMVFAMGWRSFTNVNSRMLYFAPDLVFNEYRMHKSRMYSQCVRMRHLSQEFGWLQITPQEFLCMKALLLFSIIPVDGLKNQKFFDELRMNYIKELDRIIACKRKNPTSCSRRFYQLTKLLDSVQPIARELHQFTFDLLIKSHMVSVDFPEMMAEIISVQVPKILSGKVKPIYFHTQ

Assay [20] can be described thus: A CellTox Green Cytotoxicity Assay to monitor cytotoxicity in HepG2 cells - 0 hour (AID 1224882). Note: nearly all actives have a fitted effect of over 35% in size. A digest of the protocol: as §3

Structures are written as SMILES. A number with no mark means an inactive call. Records with an inconclusive call do not appear. Active and inactive are the calls of the source. Unless noted, calls come from the whole dose curve; as a rule, active = well fitted curve in the direction sought with a large enough effect in the repeat runs; inconclusive = weak or mixed curves; inactive = no such curve, though single readings can be large; an effect the other way counts as inactive or inconclusive.
% is set by controls: 0 for no effect and ±100 for the full control effect.

Regarding `CCN(CC)CCOC(=O)C(C)(c1ccccc1)c1ccccc1`, the Potency entry in assay [1], in [2], in assay [3], in [4], in assay [5] and in assay [6] was “inactive” throughout. For the same compound, the Potency entry in assay [7], in assay [8], in assay [11], in [13] and in [14] was “inactive” in each case. Further, the result in [9], in assay [10], in assay [12] and in [15] was inactive.
As for `O=C(Nc1ccccc1)N(Cc1ccc(Cl)cc1)C1CCCC1`, the Potency result in [1], in [16], in [6], in [7], in assay [8] and in assay [11] was “inactive” in each case. Further, the Potency in assay [5] was 24.5 µM (active). In addition, the outcome in [9], in assay [10], in assay [12] and in assay [15] was inactive.
As for `CC1(C)CON(Cc2ccccc2Cl)C1=O`, the Potency entry in assay [1], in [16], in assay [3], in [4], in [5] and in assay [7] was “inactive” each time. The Potency entry in assay [8], in assay [17], in assay [11], in [13] and in [14] was “inactive” each time. Besides, the result in assay [9], in assay [10], in [12] and in assay [15] was inactive.
Consider `Cc1ncc2n1-c1ccc(Cl)cc1C(c1ccccc1F)=NC2`, for which the Potency entry in assay [1], in assay [16], in assay [3], in assay [5], in assay [7] and in assay [8] was “inactive” each time. The Potency result in assay [11], in assay [13] and in [14] was “inactive” throughout. Moreover, the result in assay [10], in assay [18], in [12] and in [15] was inactive. For the same compound, in assay [17], the Potency was 10.6 µM (active).
With `CC(C)(C)NCC(O)c1cc(Cl)c(N)c(Cl)c1` (stereo unspecified), the Potency result in [1], in [16], in assay [3], in assay [4], in [5] and in assay [6] was “inactive” each time. The Potency result in assay [7], in assay [8], in [19] and in [11] was “inactive” in each case. Besides, the outcome in [10], in assay [18], in assay [12] and in [15] was inactive. Also, in assay [13], the Potency was 11.9 µM (active).
As to `CCc1cc2c(s1)-n1c(C)nnc1CN=C2c1ccccc1Cl`, the Potency entry in [16], in assay [3], in assay [4], in [5], in [7] and in assay [8] was “inactive” in each case. Further, the Potency result in assay [11] is “inactive”. Also, the result in assay [10], in [12] and in [15] was inactive. For the same compound, the Potency in assay [17] is 18.8 µM (active). Besides, in assay [18], the PLD induction is -2.33% [at 1.53 µM].
For the compound `Nc1c(Br)cc([N+](=O)[O-])cc1[N+](=O)[O-]`, the Potency entry in [1], in assay [16], in assay [4], in assay [5], in assay [6] and in [7] was “inactive” in each case. For the same compound, the Potency result in assay [8], in assay [17], in assay [11] and in assay [14] was “inactive” throughout. The result in assay [9], in assay [10], in assay [12] and in assay [15] was inactive.
Take `CCOP(=O)(N=C1SCCS1)OCC`: the Potency result in [1], in assay [16], in [3], in assay [4], in assay [5] and in assay [6] was “inactive” each time. The Potency entry in assay [7], in [8], in assay [17], in [11], in [13] and in assay [14] was “inactive” throughout. Besides, the result in assay [9], in assay [10], in [12] and in assay [15] was inactive.
On to `CC1(C)C(=O)NC(=O)NC1=O`, for which the outcome in assay [20], in [9], in assay [10], in assay [12] and in assay [15] was inactive. Moreover, the Potency entry in assay [16], in assay [3], in assay [5], in [7], in assay [8] and in assay [17] was “inactive” in each case. Moreover, the Potency entry in [11], in assay [13] and in assay [14] was “inactive” throughout.
